Calls of active or inactive are those of the source.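 Rule for the calls: active = growth inhibition above 50% at the single 2 µM test dose, taken to imply half-maximal potency below 2 µM; inactive = the rest.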
experiment: antimalarial activity against Dd2 strain (AID 2302);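 note: 0% = DMSO untreated growth and 100% = chloroquine plus artemisinin killed control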; settings: P. falciparum Dd2 in RBCs, LDH growth readout, 72 h; at 2 µM; hits give high values

Growth inhibition, inactive:
CCCCNCc1ccc(-c2nc(CN(Cc3ccc(Cl)c(Cl)c3)S(=O)(=O)c3ccc(NC(C)=O)cc3)cs2)cc1 20%
CCc1c(CCNCCCCCCNCCc2ccc(OC)c(OC)c2CC)ccc(OC)c1OC 1%
COc1ccc(-c2ccccc2CNC2Cc3ccccc3C2)cc1S(=O)(=O)NCCN1CCCC1 47%
Cc1nc(N)nc(N)c1-c1ccc(Br)cc1 1%
CN1CCN(c2cc(NC(=O)c3ccc(-c4ccc(Cl)cc4)cc3)ccc2Cl)CC1 33%
O=C(COc1ccc(Cl)c(Cl)c1)NCCCCCN1CCCN(C(=O)Nc2cc(Cl)cc(Cl)c2)CC1 1%
CCN(CCCN1CCCCC1)c1cc(C)nc(Nc2cc(Br)ccc2C)n1 39%
COc1ccc(-c2ccc(Nc3cccc(S(=O)(=O)CCN4CCC(CCN(C)C)CC4)c3)nc2)cn1 9%
CC(C)CNC(=O)c1cncc(-c2cccc(CNC3Cc4ccccc4C3)c2)c1 19%
CN(Cc1cccc(O)c1)C1CCCN(c2cc(NC(=O)c3ccc(F)cc3)ccn2)C1 (centres undefined) 12%
O=C(NCc1cccc(CN2CCOCC2)c1)c1cc(Br)cc(N2CCN(c3ccncc3)CC2)c1 29%
CC(Oc1c(C2CCN(CCCCNC(=O)c3ccc(-c4ccc(Cl)cc4)cc3)CC2)ccc2c1CCCC2)C(N)=O (centres undefined) 16%
NS(=O)(=O)c1ccc(CNC(=O)c2cnc3c(O)cccc3c2Nc2cccc(NC(=O)c3ccc(Cl)c(Cl)c3)c2)cc1 35%
CCCC1N=C(N)N=C(N)N1c1ccc(OC)cc1 (centres undefined) 4%
OCc1ccc2nc3c(cc2c1)-c1cccc2cccc-3c12 -1%
COc1ccc(C)c(Nc2ccnc(Nc3ccc(-c4cnc[nH]4)cc3)n2)c1 6%
COc1cccc(NC(=O)c2cc([N+](=O)[O-])ccc2NC(=O)CN2CCc3ccccc3C2)c1 37%

Growth inhibition, active:
CC(=O)Nc1nc(C(=O)Nc2cccc(-c3ccc4c(cnn4CC4CC4)c3)c2)cs1 67%
CCc1c[nH]c2c(N3CCCC3=O)cc(C(=O)N[C@@H](Cc3ccccc3)[C@H](O)CNC(C)(C)CCCC(C)C)cc12 97%
Nc1ncnc2cc(-c3cccc(S(N)(=O)=O)c3)sc12 99%
COc1cc(F)c2ncc(Cl)c(C(O)CN3CCC(NC(=O)c4ccc5c(n4)NC(=O)CO5)CC3)c2c1 (centres undefined) 100%
CCN(CC)C(=S)N=Nc1c(O)[nH]c2c(C)cccc12 69%
CCCCCCCCCn1c(NCc2cc(Cl)ccc2O)nc2ccccc21 92%
CCCC(CNCc1cccc(C)c1)CNc1cc(=O)c2ccccc2[nH]1 (centres undefined) 89%
CCOc1ccc(-c2nonc2NC(=O)c2cccs2)cc1OCC 100%
COc1ccc2nccc([C@@H](O)CN3CCC(NCc4[nH]c5ccccc5c4F)CC3)c2c1 61%
COc1ccc2nccc(NN=Cc3ccc(F)cc3)c2c1 54%
Cc1ccc(N/C(N)=N/c2ncccc2OCc2c(F)cccc2Cl)cc1 54%
CN(C)CCN(C)Cc1ccc(-c2ccc(NC(=O)c3cccc(Cl)c3)cc2)cc1 54%
O=C(NCCCCN1CCN(c2cccc3c2OCCO3)CC1)c1ccc(NC(=O)c2cc(Cl)cc(Cl)c2)cc1 89%
O=C(Nc1cccc(-c2csc(-c3nc4ccccc4[nH]3)c2)c1)c1ccoc1 67%
COCCNCc1ccc(-c2cccc(CN(C(=O)NCCc3ccccc3)C3CCN(Cc4ccccc4)CC3)c2)cc1 90%
CCn1ncc(Cl)c1CN(C)S(=O)(=O)c1ccc(Br)cc1 70%
CC(C)C[C@H]1C(=O)N[C@H](C2Cc3ccccc3C2)C(=O)N1[C@@H](C(=O)Nc1ccccc1OCc1ccccc1)c1ccc(F)cc1F 67%
COc1ccc(CN(C)CCCOc2ccc(NC(=O)c3cccc4c(=O)c5cccc(C)c5[nH]c34)cc2)cc1OC 62%
Cc1[nH]c(C)c(-c2ccc(OCc3ccccc3)cc2)c(=O)c1Br 96%
CCOc1ccc2nc(C)cc(NN=Cc3cccnc3)c2c1 100%
CN(C)CCNC(=O)c1ccc(-c2cnc3ccc(NCc4ccc(Cl)c(Cl)c4)nn23)cc1 98%
CCNC(=O)NC1CCN(Cc2c(-c3cccs3)nc3ccccc3c2C(=O)N[C@@H](C)C2CCCCC2)CC1 96%
